PubChem BioAssay AID720597 (Broad Institute, 2013)
Results with a measured potency or affinity are listed apart. Unmarked numbers belong to inactive results.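 Rule for the calls: active = fitted half-maximal dose no more than twice the top valid tested dose, for compounds that lower signal; inconclusive = fit invalid, or curve flat with activity between -70 and -30; inactive = potency past limit, curve flat within ±30, or signal increasing.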

target: NAD-dependent protein deacylase sirtuin-5, mitochondrial (Homo sapiens) (UniProt Q9NXA8); experiment: blockers of sirtuin-5 peptide desuccinylation – biochemical, fluorescence imaging, cherry-pick, set 6, dose response (AID 720597); settings: Purified SirT5, succinyl-peptide-AMC/trypsin fluorescence; series mostly up to 15 µM; activity change, negative = inhibition: at the top concentration;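 note: lower AMC signal can also come from blocking the trypsin step; 0% = median of neutral control wells and -100% = median of positive control wells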
Sequence (Q9NXA8 whole entry, looked up): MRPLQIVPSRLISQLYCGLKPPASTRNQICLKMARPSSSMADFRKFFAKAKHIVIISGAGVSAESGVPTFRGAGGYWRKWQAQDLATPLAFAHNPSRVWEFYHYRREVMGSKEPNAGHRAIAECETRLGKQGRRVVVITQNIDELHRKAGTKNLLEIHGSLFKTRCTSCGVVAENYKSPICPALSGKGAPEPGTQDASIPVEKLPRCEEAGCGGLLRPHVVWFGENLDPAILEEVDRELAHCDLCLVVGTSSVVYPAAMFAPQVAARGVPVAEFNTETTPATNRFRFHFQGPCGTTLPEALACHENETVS

Going from C[C@@H]1CCCCO[C@H](CN(C)S(=O)(=O)c2ccc(Cl)cc2)[C@H](C)CN([C@H](C)CO)C(=O)c2cc(NS(=O)(=O)c3ccc(F)cc3)ccc2O1 to Cc1ccc(S(=O)(=O)N(C)C[C@@H]2OCCCC[C@H](C)Oc3ccc(NS(=O)(=O)c4ccc(F)cc4)cc3C(=O)N([C@@H](C)CO)C[C@H]2C)cc1, the “activity change, negative = inhibition” value rises from -23.1% to 18.7%.

Going from COc1ccc(S(=O)(=O)N2CCCCN3[C@H](CO)[C@@H](c4ccc(C#CC5CC5)cc4)[C@@H]3C2)cc1 to CN(C)C(=O)c1cccc(-c2ccc([C@@H]3[C@H]4CN(S(C)(=O)=O)CCCCN4[C@H]3CO)cc2)c1, the “activity change, negative = inhibition” value rises from -31% to -14.8%.

Going from CN(C)C(=O)[C@@H]1[C@@H](CO)[C@@H]2Cn3c(ccc(-c4ccccc4)c3=O)[C@@H]2N1Cc1ccccc1 to C[C@@H]1CN([C@H](C)CO)S(=O)(=O)c2ccc(C#C[C@@H](C)O)cc2O[C@@H]1CN(C)Cc1ccc(-c2ccccc2)cc1, the “activity change, negative = inhibition” value rises from -1.33% to 11.5%.

Compared with C[C@@H]1CN([C@H](C)CO)C(=O)Cc2cc(NS(=O)(=O)c3ccc(F)cc3)ccc2O[C@@H]1CN(C)Cc1ccc(C(F)(F)F)cc1, C[C@@H]1CCCCO[C@H](CN(C)Cc2ccc(C(F)(F)F)cc2)[C@@H](C)CN([C@@H](C)CO)C(=O)c2cc(NS(=O)(=O)c3ccc(F)cc3)ccc2O1 is higher in “activity change, negative = inhibition” value: -20.2% for the first, -12.9% for the second.

First: COc1ccc(S(=O)(=O)Nc2ccc3c(c2)C(=O)N([C@H](C)CO)C[C@H](C)[C@H](CN(C)S(=O)(=O)c2cccs2)OCCCC[C@H](C)O3)cc1
Second: COc1ccc(S(=O)(=O)N(C)C[C@@H]2OCCCC[C@H](C)Oc3ccc(NS(=O)(=O)c4ccc(C)cc4)cc3C(=O)N([C@H](C)CO)C[C@H]2C)cc1
The “activity change, negative = inhibition” value of the first is higher: -12.3% for the first, -12.7% for the second.

Going from CC(C)CC#Cc1ccc2c(c1)O[C@H](CN(C)C(=O)NC1CCCC1)[C@@H](C)CN([C@@H](C)CO)S2(=O)=O to COc1ccccc1S(=O)(=O)N(C)C[C@@H]1Oc2cc(C#CCC(C)C)ccc2S(=O)(=O)N([C@@H](C)CO)C[C@@H]1C, the “activity change, negative = inhibition” value rises from -31.7% to 10%.

Compared with C[C@H]1CN([C@@H](C)CO)S(=O)(=O)c2ccc(-c3cncnc3)cc2O[C@H]1CN(C)Cc1ccc(Oc2ccccc2)cc1, Cc1ccccc1-c1ccc2c(c1)O[C@@H](CN(C)C(=O)Nc1ccc(F)cc1)[C@@H](C)CN([C@@H](C)CO)S2(=O)=O is higher in “activity change, negative = inhibition” value: -0.447% for the first, 8.23% for the second.

First: C[C@@H]1CN([C@@H](C)CO)C(=O)c2c(c3ccccc3n2C)-c2ccccc2CO[C@@H]1CN(C)Cc1cccc2c1OCCCO2
Second: C[C@@H]1CCCCO[C@@H](CN(C)Cc2ccc(Cl)c(Cl)c2)[C@H](C)CN([C@@H](C)CO)C(=O)c2cc(NS(=O)(=O)c3cccs3)ccc2O1
The “activity change, negative = inhibition” value of the first is lower: -11.8% for the first, 14.7% for the second.

Compared with C[C@H](CO)N1C[C@H](C)[C@@H](CN(C)C(=O)C2CCOCC2)Oc2ncc(-c3ccccc3)cc2C1=O, C[C@H](CO)N1C[C@H](C)[C@@H](CN(C)CC2CCCCC2)Oc2c(NC(=O)CCCCCC(=O)Nc3ccccc3N)cccc2C1=O is lower in “activity change, negative = inhibition” value: 4.08% for the first, -6.67% for the second.

Compared with Cn1cnc(S(=O)(=O)N[C@H]2CC[C@@H](CC(=O)Nc3ccccc3)O[C@@H]2CO)c1, O=C(NCC[C@@H]1CC[C@@H](NS(=O)(=O)c2ccc(Cl)cc2)[C@H](CO)O1)c1ccccc1F is lower in “activity change, negative = inhibition” value: 17% for the first, -23.4% for the second.

First: C[C@@H]1CN([C@H](C)CO)S(=O)(=O)c2ccc(C#Cc3ccccc3F)cc2O[C@H]1CN(C)C(=O)c1ccc2c(c1)OCO2
Second: C[C@@H]1CN([C@H](C)CO)S(=O)(=O)c2ccc(C#Cc3cccc(F)c3)cc2O[C@@H]1CN(C)S(=O)(=O)c1ccccc1F
The “activity change, negative = inhibition” value of the first is lower: 22.1% for the first, 40.1% for the second.

Compared with COc1cccc(S(=O)(=O)N(C)C[C@@H]2Oc3cc(C4=CCCC4)ccc3S(=O)(=O)N([C@H](C)CO)C[C@H]2C)c1, COc1cccc(S(=O)(=O)N(C)C[C@@H]2Oc3cc(C4=CCCCC4)ccc3S(=O)(=O)N([C@@H](C)CO)C[C@@H]2C)c1 is lower in “activity change, negative = inhibition” value: 1.6% for the first, -2.52% for the second.

Going from C[C@H]1CN([C@@H](C)CO)S(=O)(=O)c2ccc(-c3cccc(F)c3)cc2O[C@@H]1CN(C)S(=O)(=O)c1ccc(F)cc1 to C[C@@H]1CN([C@@H](C)CO)C(=O)c2cc(NS(=O)(=O)c3ccc(F)cc3)ccc2O[C@@H](C)CCCCO[C@H]1CN(C)Cc1ccc(C(F)(F)F)cc1, the “activity change, negative = inhibition” value falls from 4.42% to -16.4%.

First: O=C(NCC[C@H]1CC[C@H](NS(=O)(=O)c2cccc(F)c2)[C@H](CO)O1)C1CCOCC1
Second: CC(C)c1cn(CC[C@H]2CC[C@H](NS(=O)(=O)c3ccc(F)cc3)[C@@H](CO)O2)nn1
The “activity change, negative = inhibition” value of the first is lower: 5.64% for the first, 10.1% for the second.

Compared with COCC(=O)Nc1ccc2c(c1)OC[C@H](C)N(CC1CC1)C[C@@H](C)[C@@H](OC)CN(C)C2=O, CO[C@@H]1CN(C)C(=O)c2ccc(NS(C)(=O)=O)cc2OC[C@@H](C)N(Cc2nccs2)C[C@H]1C is lower in “activity change, negative = inhibition” value: 13.3% for the first, -9.11% for the second.

Going from O=C(CCN1CCCCC1)N[C@H]1CC[C@H](CC(=O)N2CCC(Cc3ccccc3)CC2)O[C@H]1CO to CCCNC(=O)N1C[C@@H](O)COC[C@@H]2O[C@H](CC(=O)N3CCC(Cc4ccccc4)CC3)CC[C@H]21, the “activity change, negative = inhibition” value rises from -26% to -18.4%.

First: C[C@H](CO)N1C[C@H](C)[C@@H](CN(C)Cc2ccc(Cl)c(Cl)c2)Oc2ccc(NC(=O)CCC(F)(F)F)cc2CC1=O
Second: C[C@H](CO)N1C[C@H](C)[C@H](CN(C)C(=O)Nc2ccc(C(F)(F)F)cc2)OCCCC[C@H](C)Oc2ccc(NS(=O)(=O)c3ccc(Cl)cc3)cc2C1=O
The “activity change, negative = inhibition” value of the first is higher: -5.49% for the first, -15.8% for the second.

First: O=C(CC1CC1)N1[C@@H](CO)[C@@H]2c3ccccc3N(S(=O)(=O)c3ccc(F)cc3)C[C@@H]21
Second: CN(C)C(=O)c1cccc(-c2ccc([C@@H]3[C@@H](CO)N4CCCCN(S(C)(=O)=O)C[C@@H]34)cc2)c1
The “activity change, negative = inhibition” value of the first is lower: -7.04% for the first, 19.7% for the second.

Going from C[C@@H]1CCCCO[C@@H](CN(C)CC2CCCCC2)[C@H](C)CN([C@H](C)CO)C(=O)c2cc(NC(=O)CCCCCC(=O)Nc3ccccc3N)ccc2O1 to C[C@H]1CN([C@@H](C)CO)C(=O)c2ccccc2-c2ccccc2CO[C@H]1CN(C)Cc1ccc(F)cc1, the “activity change, negative = inhibition” value falls from -23.9% [at 16 µM] to -27.3% [at 16 µM].

C[C@H]1CN([C@@H](C)CO)C(=O)c2cc(NS(=O)(=O)c3ccccc3)ccc2O[C@@H]1CN(C)Cc1ccc(C(=O)Nc2ccccc2N)cc1 was tested, and the “activity change, negative = inhibition” value was -9.69% [at 12 µM].

COCCNC(=O)c1cc2c(c(-c3cccc(-c4cccc(F)c4)c3)n1)[C@@H](CCO)N([S@](=O)C(C)(C)C)C2 was tested, and the “activity change, negative = inhibition” value was -11.9% [at 13.5 µM].
